Measurements published in PubChem BioAssay AID1159580 (chemical genetic matrix, 2015).
Hit rate of the full screen: of about 5,500 compounds, about 2,000 (36%) were called active. About 18% were inconclusive and are not listed. No stated cut-off is given here; in the data, active means normalized growth mostly below about 0.91 (no sharp cut-off); inconclusive means no clear call, values can overlap the other calls; inactive means mostly above about 0.92. The list shows a part of the results.

Assay: chemical genetic growth profiling, strain panel (AID 1159580);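 further: tested at 20 µM; growth read once vehicle control cultures reached saturation at 30 °C; 1 = growth at the plate median or of vehicle wells; lower values mean less growth of the strain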
Settings: S. cerevisiae deletion strains, growth OD

Measured: normalized growth

O=C(O)C1CCCN(CCC=C(c2ccccc2)c2ccccc2)C1 (stereo not drawn)
inactive: locus YAL013W, strain DEP1, active compounds read low 1.04 | locus YAL040C, strain CLN3, active compounds read low 1.06 | locus YCL061C, strain MRC1 (second series), active compounds read low 1.01 | locus YDR150W, strain NUM1, active compounds read low 1.01 | locus YDR363W, strain ESC2, active compounds read low 1.02 | locus YER002W, strain NOP16, active compounds read low 1 | locus YGR078C, strain PAC10, active compounds read low 1.02 | locus YGR229C, strain SMI1, active compounds read low 1.04 | locus YMR263W, strain SAP30, active compounds read low 1.01 | locus YMR307W, strain GAS1, active compounds read low 1.01 | locus YNL153C, strain GIM3, active compounds read low 1.08 | locus YNL175C, strain NOP13, active compounds read low 0.999 | locus YNL197C, strain WHI3, active compounds read low 1 | locus YNL224C, strain SQS1, active compounds read low 0.997 | locus YNL322C, strain KRE1, active compounds read low 1.05 | locus YOR083W, strain WHI5 (second series), active compounds read low 1.04 | locus YPL055C, strain LGE1, active compounds read low 1.03 | locus YPL241C, strain CIN2, active compounds read low 1.01
